# Source: PubChem BioAssay AID651820 (National Center for Advancing Translational Sciences (NCATS), 2012)
# Hit rate of the full screen: of about 340,000 compounds, about 12,000 (3.5%) were called active. Roughly 18% stayed inconclusive and do not appear here. The entries come from a sample that favours actives as a whole. Unmarked numbers belong to inactive results. The call rests on the fitted dose curve; in most records, active means well fitted inhibition curve with a large enough effect; inconclusive means small, poorly fitted or top-dose-only effect, or another doubt; inactive means no such curve, though single readings can be large or run the other way.
# Assay: qHTS Assay for Inhibitors of Hepatitis C Virus (HCV)
# Conditions: Huh7.5.1 HCVcc-Cre infection, luciferase reporter, 44 h; series mostly up to 41.8 µM; activity change, negative = inhibition: at the top concentration
# Outline: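 After 44 h co-culture of compound, cells and HCVcc-Cre (~0.5 moi), substrate is added for 15 min at room temperature and luciferase measured over 15 sec. Cells were seeded at 1,000/well and pre-cultured 4 h.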
# On the % scale 0 is the no-effect control and ±100 the full control effect; potency means the concentration at half of the fitted maximal effect.
SMILES,"activity change, negative = inhibition",Potency
CCCCn1c(SCC(=O)N2CCCC2=O)nc2cc(S(N)(=O)=O)ccc21,14.2%,–
Nc1c(C(=O)OCC(=O)Nc2ccc(OC(F)F)cc2)[nH]c(=O)[nH]c1=O,1.46%,–
CN1CCC(N(C)C(=O)c2ccc(Cl)c(S(=O)(=O)Nc3ccc(Cl)cc3)c2)CC1,7.94%,–
COc1ccc2[nH]c3c(c2c1)CCN[C@H]3C,-6.42%,–
COc1ccc(C(=O)NCc2ccc(Cl)cc2)cc1S(=O)(=O)N1CCCC1,7.82%,–
COc1ccc(-c2cc(C(=O)NCCCN3CCCC3=O)c3ccccc3n2)cc1OC,17%,–
Cc1cc2oc(=O)cc(-c3ccccc3)c2c(C)c1-c1ccc(OC(F)(F)F)cc1,-14.5% [at 8.37 µM],–
O=c1ccc(S(=O)(=O)N2CCCC2)cn1Cc1nc(-c2ccccc2)no1,-19.5%,–
COc1cccc(NC(=O)C2CCCN2C(=O)OCc2ccccc2)c1 (centres undefined),13.3%,–
COC(C/C=C/C(=O)[C@@H](C)OCc1ccccc1)OC,-1.38%,–
COc1ccc(OCC(=O)Nc2ccc(N3CCC(C)CC3)cc2)cc1,-12.1%,–
CCN(CC)S(=O)(=O)c1ccc(Cl)c(C(=O)NCCN2CCOCC2)c1,-1.51%,–
CNC(=O)NC(=O)C(C)N1CCN(C/C=C/c2ccccc2)CC1 (centres undefined),2.6%,–
O=C(c1cc(-c2ccc(Cl)cc2)on1)N1CCN(c2ccccc2)CC1,14.7%,–
CC[C@@]1(C(=O)OC)N[C@H](CN(C)C(C)=O)[C@@H]2C(=O)N(C)C(=O)[C@@H]21,18.4%,–
CC(=NNC(=O)c1ccncc1)c1ccc(Cl)c(Cl)c1,-8.61%,–
COc1ccccc1-c1nn(Cc2ccccc2)cc1C(=O)N1CCN(c2ncccn2)CC1,0.899%,–
COc1cc(C=O)c(Br)cc1OCC(=O)NCc1ccccc1,-9.16%,–
CN(C(=O)COC(=O)c1cc(-c2ccco2)nc2ccccc12)C1CCS(=O)(=O)C1 (centres undefined),-5.06%,–
O=C(c1cc2nc(-c3ccccc3)cc(-c3ccccc3)n2n1)N1CCC2(CC1)OCCO2,–,10 µM (active)
CCc1cc2c(SCC(=O)Nc3ncc(Cl)c(C)c3Cl)ncnc2s1,-1.3%,–
C=CCC(NC(=O)Cc1ccccc1)C(=O)NCCC (centres undefined),18.1%,–

SMILES,"activity change, negative = inhibition",Potency
COc1ccc2[nH]c(=S)cc(C)c2c1,13.3%,–
O=C(COC(=O)CN1C(=O)C2CCCCC2C1=O)Nc1ccc(F)c(F)c1F (centres undefined),9.46%,–
O=C(/C=C/c1ccc(OCc2c(F)cccc2Cl)cc1)N1CCOCC1,4.94%,–
O=S(=O)(O)c1nc2ccccc2n1Cc1ccc(Cl)cc1,28.9%,–
CCC(=O)c1ccc(OCC(=O)Nc2ccc(N3CCCCC3)cc2)cc1,–,11.2 µM (active)
O=C(NCCS(=O)(=O)NCc1ccc(F)cc1)c1ccccc1,-2.73% [at 8.37 µM],–
COc1ccc(CCN2CC(C(=O)OCC(=O)NCc3ccccc3Cl)CC2=O)cc1OC (centres undefined),-7.78%,–
Cc1ccc(S(=O)(=O)n2oc(=O)c(C3CCCCC3)c2N)cc1,-14.1%,–
Cc1cc(NC(=O)c2cnn3cccnc23)n(-c2ccccc2)n1,–,12.6 µM (active)
O=C(Cc1ccccc1)NC(=S)Nc1ccc(N2CCCCC2)cc1,-1.27%,–
CN(C)c1ccc(-n2cccc2/C=C2/SC(=Nc3ccc(F)cc3)NC2=O)cc1,-22%,–
COc1ccc(CCNc2nc(C)cc(C)n2)cc1OC,-14.5%,–
O=C(CCl)N(Cc1cccc([N+](=O)[O-])c1)c1cccc(Cl)c1,–,3.98 µM (active)
CC(=O)Oc1ccc(OC(C)=O)c2c1C1C=CC2CC1,-24.3%,–
COc1ccc(S(=O)(=O)Nc2ccc3oc(C)c(C(C)=O)c3c2)cc1,–,7.94 µM (active)
CC(=O)Oc1cc2c(C(=O)NCCN3CCOCC3)c(C)oc2c2ccccc12,–,10 µM (active)
Clc1ccc(C2=CSC3=Nc4cccc5cccc(c45)N23)cc1,–,5.01 µM (active)
CCOc1ncccc1C(=O)OCC(=O)Nc1cccc(S(=O)(=O)N2CCCCCC2)c1,-5.14%,–
CCOC(=O)C1CCCN(C(=O)/C=C/c2ccc(OC)cc2)C1 (centres undefined),5%,–
COC(=O)c1c(NC(=O)CSc2nncs2)sc2c1CCCCC2,–,7.08 µM (active)
CCCSc1nc(NCc2ccco2)c2c3c(sc2n1)COC(C)(CC)C3 (centres undefined),-20.9%,–
O=C(c1ccccc1)c1ccc(C(=O)N2CCN(c3ccccc3)CC2)cc1,-4.67%,–

SMILES,"activity change, negative = inhibition",Potency
CCOc1c2ccc(C(=O)NC3CCCc4ccccc43)cc2nn1CC (centres undefined),–,3.55 µM (active)
CC(C)NC(=S)N1CCN(C(c2ccccc2)c2ccccc2)CC1,-7.24%,–
CC(=O)N1CCc2ccc(N)cc21,18%,–
CC(C)c1ccc2c(c1)c(SC(C)(C)C)c(CC(C)(C)C(=O)O)n2Cc1ccc(Cl)cc1,–,10 µM (active)
COC(=O)C1CCN(C(=O)NC2CC(=O)N(c3ccc4c(c3)OCCO4)C2)CC1 (centres undefined),7.38%,–
CC(C)Oc1ccc(S(=O)(=O)N2CCOCC2)cc1NC(=O)C1CSC2(C)CCC(=O)N12 (centres undefined),-20.8%,–
O=C(CNC(=O)c1ccc(F)cc1)c1ccccc1,12.2%,–
O=C(c1ccccc1)c1ccc(OCC(O)CN2CCCC2)cc1 (centres undefined),2.19%,–
COc1cccc(CNC(=O)COc2cc(O)c3c(c2)OC(C)(C)CC3=O)c1,–,5.01 µM (active)
COc1ccc(S(=O)(=O)NCc2ccc(C(=O)N3CCC4(CC3)OCCO4)cc2)cc1,17.5%,–
Cc1ccc(S(=O)(=O)N2CCN(Cc3cccc(C)c3O)CC2)cc1,13.1%,–
CC(C)(C)OC(=O)NCCCCCNC(=O)c1[nH]cnc1C(=O)Nc1nccs1,-1.35%,–
COc1cc(NC(=O)COC(=O)c2cc(S(=O)(=O)N3CCOCC3)ccc2F)cc(OC)c1,-6.05%,–
CC(Cc1ccccc1)C(=O)N(C)Cc1ccccc1 (centres undefined),-10.3%,–
CC[C@]12c3[nH]c4cc(CCC(=O)N(C)C)ccc4c3CCN1C(=O)[C@@H](CC(=O)NCc1ccco1)C[C@@H]2C(=O)N1CCN(C(=O)c2ccco2)CC1,-1.33% [at 8.37 µM],–
COc1cc(OC)cc(C(=O)NCC(=O)OCc2csc(-c3ccccc3)n2)c1,-13.4%,–
COc1ccc(C(=O)COC(=O)CN2C(=O)C3CC=CCC3C2=O)c(OC)c1 (centres undefined),1.76%,–
CC(OC(=O)C1CC(=O)N(Cc2ccccc2)C1)C(=O)Nc1ccccc1[N+](=O)[O-] (centres undefined),4.16%,–
COc1cc(S(=O)(=O)N2CCN(C(=O)C3CC3)CC2)ccc1NC(C)=O,10.1%,–
O=C(NCCCN1CCOCC1)c1cc(-c2ccc(Cl)cc2)on1,–,11.2 µM (active)
